HT1080 IDH1KD tx – HT-1080 IDH1 knockdown cell toxicity (counter line) | HT-1080 IDH1 knockdown viability, ATP luminescence, 48 h | Potency, µM (series often up to 46.1 µM), for inactives: top-dose activity, negative = toxicity, actives largely listed as cytotoxic | hit rate 2% among 360,000 | AID 686971;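 further: potency means the concentration at half of the fitted maximal effect; 0% = DMSO wells and -100% = cell-free medium wells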
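Luminescent ATP read-out (CellTiter-Glo, 10 min at room temperature) after 48 h compound exposure at 37 °C gave viability of IDH1-knockdown HT-1080 cells. Activity was normalised to DMSO and cell-free wells, then fitted as concentration-response curves.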
TDP1 cell noCPT – qHTS for Inhibitors of human tyrosyl-DNA phosphodiesterase 1 (TDP1): qHTS in cells in absence of CPT. AID 686978, 2013. DT40 Tdp1-/- hTDP1 cells, no CPT, ATP luminescence, 48 h. Potency, µM (highest dose often 46.2 µM), for the others: at the top dose activity change, negative = growth inhibition, actives largely listed as inhibitors. hit rate 15% among 420,000; further: potency means the concentration at half of the fitted maximal effect; nearly all actives have a fitted effect of over 55% in size
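DT40 Tdp1-/-;hTDP1 cells, no CPT (DMSO vehicle only), 400 cells/well; compounds pin-transferred; ≥48 hr, 37 °C; CellTiter-Glo 30 min RT dark, luminescence read.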
HT1080-NT tox – kills 2HG-producing HT-1080-NT fibrosarcoma cells; HT-1080-NT fibrosarcoma viability, CellTiter-Glo ATP luminescence, 48 h; hit rate 1.6% among 360,000; AID 686970; Potency, µM (titrated, usually from 46.1 µM), inactives show top-dose activity, negative = less viability, usual class: cytotoxic;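 further: NT is the 2HG producing partner of a matched IDH1 knockdown line; potency means the concentration at half of the fitted maximal effect; 0% = DMSO-treated cells and -100% = media-only wells without cells; nearly all actives have a fitted effect of over 55% in size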
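Fibrosarcoma NT cells, 750 per well in 5% FBS RPMI, were exposed to compound for 48 hours. Viability: CellTiter-Glo luminescence.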
IL1B secr inh – inflammasome signaling inhibition, IL-1 beta readout; THP-1 LPS/ATP IL-1B secretion, AlphaLISA, 16 h; active compounds read low; activity change, % at 57.5 µM; hit rate 4.7% among 360,000; in the data active means activity change below about -50%; inconclusive means mostly about -30% to -49%
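THP-1 cells pretreated 1 hr with compounds (up to 57.5 uM final), then stimulated with LPS (250 ng/mL final) plus ATP (1.25 mM final); secreted IL-1B measured by AlphaLISA after 16 hr, decreased signal indicating inhibition.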
ALOX12 inh – ALOX12 (human) lipoxygenase inhibition; P18054; Potency, µM (series often up to 108 µM), for the others: top-dose activity change, negative = inhibition, usual class: inhibitors; purified 12hLO, xylenol orange hydroperoxide absorbance; AID 1671190; hit rate 1.1% among 580,000; further: potency means the concentration at half of the fitted maximal effect
Target sequence (P18054 whole entry, looked up): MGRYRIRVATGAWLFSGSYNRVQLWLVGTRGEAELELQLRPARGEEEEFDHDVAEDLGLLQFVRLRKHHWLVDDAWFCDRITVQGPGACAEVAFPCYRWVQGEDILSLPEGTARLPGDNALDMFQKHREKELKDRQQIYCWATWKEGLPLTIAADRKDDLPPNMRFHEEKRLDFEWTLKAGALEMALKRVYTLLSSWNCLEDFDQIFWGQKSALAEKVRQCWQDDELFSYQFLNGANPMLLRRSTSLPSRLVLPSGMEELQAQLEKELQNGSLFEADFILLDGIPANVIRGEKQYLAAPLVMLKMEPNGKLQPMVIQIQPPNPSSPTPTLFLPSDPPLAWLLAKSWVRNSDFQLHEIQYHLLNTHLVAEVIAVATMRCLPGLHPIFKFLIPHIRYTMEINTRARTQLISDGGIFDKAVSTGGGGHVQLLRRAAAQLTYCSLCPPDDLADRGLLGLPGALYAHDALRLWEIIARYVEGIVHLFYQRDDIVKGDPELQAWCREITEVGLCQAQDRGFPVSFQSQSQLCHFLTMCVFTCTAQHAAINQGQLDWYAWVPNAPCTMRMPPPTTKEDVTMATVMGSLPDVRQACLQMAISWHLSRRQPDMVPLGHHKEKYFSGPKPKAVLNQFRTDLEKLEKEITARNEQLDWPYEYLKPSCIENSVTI
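Hydroperoxide product was detected by ferrous iron/xylenol orange as the 573 to 405 nm absorbance ratio. Arachidonic acid at 40 uM (final) was turned over for 30 min at room temperature by 150 nM human 12hLO, pH 7.0 Hepes buffer, after 15 min compound preincubation.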
TDP1 cell CPT – DT40-hTDP1 cell growth loss with CPT; chicken DT40 Tdp1-/-;hTDP1 cells + 20 nM CPT, ATP luminescence, 48 h; Potency, µM (doses to about 46.2 µM), for inactives: at the highest dose activity change, negative = growth inhibition, hits mostly inhibitors; hit rate 12% among 420,000; further: potency means the concentration at half of the fitted maximal effect; nearly all actives have a fitted effect of over 55% in size
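Chicken DT40 Tdp1-/- cells stably complemented with human TDP1 were seeded at 400 cells/well in medium containing 20 nM camptothecin, exposed to pin-transferred compounds, and grown at 37 °C for at least 48 hr. Viability was read as ATP luminescence.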
The depositor's hits bear a star. Shown is part of a subset that was picked to be rich in hits. Unless noted, the call rests on the fitted dose curve; in most records, active means well fitted curve in the direction sought with a large enough effect; inconclusive means small, poorly fitted or top-dose-only effect, or another doubt; inactive means no such curve, though single readings can be large; an effect the other way counts as inactive or inconclusive. Unless noted, on the % scale 0 is the no-effect control and ±100 the full control effect.

`Cc1occc1C(=O)Nc1ccc(S(N)(=O)=O)cc1` gave HT1080 IDH1KD tx 7%, TDP1 cell noCPT inconclusive, HT1080-NT tox 0%, IL1B secr inh -2, ALOX12 inh -5% and TDP1 cell CPT 23µM*.
Screening COc1ccc(C2N=C(N)N=C(N)N2c2ccc(C)cc2)cc1 (centres undefined) returned HT1080 IDH1KD tx -16%, TDP1 cell noCPT inconclusive, HT1080-NT tox 0%, IL1B secr inh inconclusive, ALOX12 inh -3% and TDP1 cell CPT 6.5µM*.
Screening CCOC(=O)CNC(=O)CCc1nnc2ccc(N3CCC(C)CC3)nn12 returned HT1080 IDH1KD tx 14%, TDP1 cell noCPT inconclusive, HT1080-NT tox -2%, IL1B secr inh -8, ALOX12 inh 12% and TDP1 cell CPT 23µM*.
For Cc1ccc(SCC(=O)N(C)CC(=O)Nc2cccc(F)c2)c(C)c1 the results were HT1080 IDH1KD tx -1%, TDP1 cell noCPT inconclusive, HT1080-NT tox 1%, IL1B secr inh -53*, ALOX12 inh inconclusive and TDP1 cell CPT -22%.
CC(C)CCNC(=O)CCC(=O)NNc1nc2ccccc2c2nc(-c3ccccc3)nn12 was read as HT1080 IDH1KD tx -8%, TDP1 cell noCPT 21µM*, HT1080-NT tox -12%, IL1B secr inh -2, ALOX12 inh 0% and TDP1 cell CPT 21µM*.
For CCN(CC)S(=O)(=O)c1ccc2nc(NC(=O)c3cccnc3)sc2c1 the results were TDP1 cell noCPT inconclusive, ALOX12 inh 2% and TDP1 cell CPT 21µM*.
Screening COc1ccc(Cc2c(C(C)(C)C)nc3ccc(Cl)cn23)c(C)c1 returned HT1080 IDH1KD tx inconclusive, TDP1 cell noCPT inconclusive, HT1080-NT tox inconclusive, IL1B secr inh 19, ALOX12 inh inconclusive and TDP1 cell CPT inconclusive.
For CCC(=O)Nc1ccc(SC2CCCC2)cc1 the results were ALOX12 inh 0%.
For C[C@@H]1CC=C[C@H]2[C@H]1C(=O)N(Cc1ccccc1)[C@H]2c1ccc(-c2cc3ccccc3s2)cc1F the results were HT1080 IDH1KD tx 7%, TDP1 cell noCPT 15µM*, HT1080-NT tox 4%, IL1B secr inh 29, ALOX12 inh -8% and TDP1 cell CPT 16µM*.
Cc1ccc(S(=O)(=O)N2[C@@H](c3ccc(C(C)(C)C)cc3)C(C(=O)O)=CC[C@H]2c2ccc(Cl)cc2)cc1 was read as HT1080 IDH1KD tx inconclusive, TDP1 cell noCPT inconclusive, HT1080-NT tox inconclusive, IL1B secr inh -11, ALOX12 inh -92% and TDP1 cell CPT 23µM*.
`CC(=O)NC1C(=O)N(CCN2CCOCC2)c2ccc(Br)cc21` (centres undefined) gave HT1080 IDH1KD tx 1%, TDP1 cell noCPT -15%, HT1080-NT tox 2%, IL1B secr inh 6, ALOX12 inh 32µM* and TDP1 cell CPT -18%.
Screening CCN(CC)c1ccc(-c2nc(-c3ccccn3)no2)cc1[N+](=O)[O-] returned TDP1 cell noCPT 16µM*, ALOX12 inh 0% and TDP1 cell CPT -7%.
`CC1CN(S(=O)(=O)c2cccc(C(=O)Nc3ccc(N4CCCCC4)cc3)c2)CC(C)O1` (centres undefined) gave HT1080 IDH1KD tx 17%, TDP1 cell noCPT -13%, HT1080-NT tox 13%, IL1B secr inh 2, ALOX12 inh 10% and TDP1 cell CPT 1%.
S=C(NCc1ccccc1)NNc1nc2ccccc2[nH]1 was read as HT1080 IDH1KD tx inconclusive, TDP1 cell noCPT inconclusive, HT1080-NT tox -13%, IL1B secr inh 1, ALOX12 inh 32µM* and TDP1 cell CPT inconclusive.
Screening Brc1ccc2[nH]c3c(c2c1)CCCC3=NCc1ccccc1 returned ALOX12 inh -3%.
`O=C(CSc1nc(Nc2ccccc2)nc(N2CCOCC2)n1)Nc1ccc(Br)cc1F` gave HT1080 IDH1KD tx 1%, TDP1 cell noCPT 18µM*, HT1080-NT tox -1%, IL1B secr inh 0, ALOX12 inh 0% and TDP1 cell CPT inconclusive.
